Data on seven compounds can be found in PubChem BioAssay (NCI).

Compounds without any hit were thinned out: in the full panel of roughly 83,000, 20% have a hit.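 Negative percent growth values reflect cell death: -40 means 40% of the cells present at the start died, and -100 means all died.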 Values without a mark were called inactive. Calls of active or inactive are those of the source. Rule for the calls: active = growth percent below 10; inactive = the rest.

Holding throughout (assay): NCI-60 one-dose screen, 48 h (100 = growth as untreated, 0 = no growth, -100 = all killed)
Common to all, as to settings: 10 µM unless noted

In test [1] the test system is NCI-H23 lung.
The subject of test [2] is NCI-H226 lung.
Test [3] has as its system NCI-H322M lung.
The subject of test [4] is HOP-62 NSCLC.
Test [5] deals with NCI-H460 lung.
The subject of test [6] is HOP-92 NSCLC.
For test [7], the system named is NCI-H522 lung.
Test [8] has as its system A549/ATCC NSCLC.
Test [9] relates to 786-0 renal.
The subject of test [10] is COLO 205 colon.
Test [11] relates to DU-145 prostate.
In test [12] the test system is K-562 leukemia.
Test [13] relates to MALME-3M melanoma.
In test [14] the test system is MDA-MB-231 breast.
The subject of test [15] is RXF 393 renal.
Test [16] concerns SF-268 CNS.
Test [17] relates to SF-295 CNS.
Test [18] deals with SF-539 CNS.
Test [19] has as its system UACC-257 melanoma.
The subject of test [20] is M14 melanoma.

With `O=C1/C(=C/c2ccc(Br)cc2)COc2ccc(O)c(O)c21`, the growth is 18.3% in test [1]; 71% in test [2]; 30.7% in [3]; -24.5% (active) in [4]; 12% in test [5]; -33.4% (active) in [6]. For the same compound, the growth in test [7] was -70.4% (active); in test [8], 20.6%; in test [9], -70.4% (active); in test [10] it was 15.4%; in test [11] it was 6.06% (active); in test [12], 5.3% (active). Further, the growth was -17.2% (active) in test [13]; -4.69% (active) in [14]; -49.2% (active) in test [15]; -36.7% (active) in test [16]; 57.6% in test [17]; -94.2% (active) in test [18]. Moreover, the growth in [19] was 9.86% (active); in test [20] it was 9.59% (active).
As to `N#Cc1nc2c(S(=O)(=O)c3ccccc3)c(N)n(Cc3cccnc3)c2nc1C#N`, the growth is 88.5% in test [1]; 97.7% in [2]; 91.7% in test [3]; -8.31% (active) in [4]; 113% in [5]; -14.8% (active) in test [6]. Besides, the growth is 46.8% in [7]; 90.1% in [8]; 106% in [9]; 92.3% in test [10]; 90.6% in test [11]; 51.6% in [12]. The growth was 78.1% in [13]; 84.7% in test [14]; 59.7% in test [15]; 52.2% in test [16]; 92.7% in test [17]; 58.7% in test [18]. The growth in test [19] was 80.3%; in [20], 142%.
Turning to `Cc1ccc(C)c2c1C(O)(C#Cc1ccccc1)c1ccccc1C2(O)C#Cc1ccccc1` (stereo not given), the growth in test [1] is 92.4%; in test [2], 89.9%; in [3], 55.8%; in test [4], 75.1%; in [5] it was 23.8%; in [6], 3% (active). The growth in [7] is 57.2%; in [8], 47.5%; in test [9], 70.5%; in test [10], 48.4%; in test [11], 87%; in [12] it was 22.2%. Also, the growth in test [13] was 39.2%; in test [14], 77%; in test [15], 64.5%; in test [16], 56.5%; in test [17], 4.71% (active); in test [18] it was 56.8%. In addition, the growth is 63% in [19] and 58.9% in test [20].
As to `Cc1ccc(N=Nc2c(N)nn(-c3ccccc3)c2N)cc1`, the growth in test [1] is 6.74% (active); in test [2] it was 76%; in test [3], 32.7%; in [4], 64%; in [5], 9.76% (active); in [6], 86.2%. Besides, the growth in test [7] is -11% (active); in test [8], 29.3%; in test [9], 63.7%; in [10], 16.9%; in [11], 27.8%; in test [12] it was 7.43% (active). The growth in test [13] was 39.3%; in test [14], 54.4%; in test [15], -0.509% (active); in test [16] it was 54.5%; in test [17], 13.8%; in [18], 11.4%. In addition, the growth in test [19] was 63.4%; in test [20] it was -2.8% (active).
For `CCc1cccc(Sc2cc(C(=O)N3Cc4ccc(OCCN(C)C)cc4C3)ccc2O)c1`, the growth in test [1] was 41.2%; in [2], 89.3%; in [3] it was 62.9%; in [4], 71.5%; in test [5], 38.9%; in test [6], 57.1%. In addition, the growth in test [7] is 66.8%; in test [8], 43.1%; in test [9], 70.6%; in [10], 109%; in test [11], 38.9%; in test [12], 22%. For the same compound, the growth in [13] was 57.3%; in test [14], 80%; in test [15], 72.2%; in test [16], 63.8%; in test [17], 78.4%; in test [18], 89%. The growth was 63.3% in [19] and 78.1% in [20].
As to `CCOC(=O)c1c(-c2ccc(Cl)cc2)c(C#N)c2c(C#N)c(N)nn2c1N`, the growth in test [1] was 85.9%; in test [2], 87.4%; in test [3], 83.4%; in test [4], 74.9%; in test [5], 77.3%; in test [6] it was 63.1%. In addition, the growth is 37.4% in test [7]; 51.3% in test [8]; 82.6% in test [9]; 69.8% in [10]; 74.9% in test [11]; 15.4% in test [12]. Further, the growth in [13] is 72.9%; in [14] it was 75.7%; in test [15], 77%; in test [16] it was 77.3%; in [17], 57.2%; in [18], 71.6%. The growth was 60.3% in [19] and 75.5% in test [20].
Consider `Cc1ccc(/C=C2\CN(C(=O)C(Cl)Cl)C/C(=C\c3ccc(C)cc3)C2=O)cc1`, for which the growth in test [1] is -35.9% (active); in test [2] it was -11.7% (active); in test [3] it was -53.7% (active); in test [4], -16.4% (active); in test [5] it was -56.1% (active); in [6], -47.9% (active). Moreover, the growth is -37.3% (active) in test [7]; 2.86% (active) in [8]; -68.6% (active) in test [9]; -63% (active) in [10]; -82.7% (active) in test [11]; -0.0477% (active) in [12]. Also, the growth in test [13] was -56.5% (active); in test [14] it was -3.27% (active); in test [15], -88.1% (active); in [16], -20.4% (active); in [17] it was -7.46% (active); in [18], -86.4% (active). The growth in [19] was -33.1% (active); in test [20] it was -65.6% (active).
